In PubChem BioAssay (NCI):
About 83,000 compounds went through this panel and 20% of them were active in at least one assay; those are over-represented in the sample as a whole.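 Treatment: one concentration, 48 hours, 96-well format. Scoring: percent growth, with anything below 10 considered active.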 The source made the active and inactive calls.

What was measured:
Test in all cases: NCI-60 one-dose screen, 48 h (100 = growth as untreated, 0 = no growth, -100 = all killed)
Conditions in all cases: 10 µM unless noted
DU-145 prostate = test system: DU-145 prostate
K-562 leukemia = test system: K-562 leukemia
MALME-3M melanoma = test system: MALME-3M melanoma
MDA-MB-231 breast = test system: MDA-MB-231 breast
RXF 393 renal = test system: RXF 393 renal
SF-268 CNS = test system: SF-268 CNS
SF-295 CNS = test system: SF-295 CNS
SF-539 CNS = test system: SF-539 CNS
UACC-257 melanoma = test system: UACC-257 melanoma
M14 melanoma = test system: M14 melanoma
HCT-15 colon = test system: HCT-15 colon
HT29 colon = test system: HT29 colon
SNB-75 CNS = test system: SNB-75 CNS
SNB-19 CNS = test system: SNB-19 CNS
U251 CNS = test system: U251 CNS
PC-3 prostate = test system: PC-3 prostate
SK-MEL-5 melanoma = test system: SK-MEL-5 melanoma
UACC-62 melanoma = test system: UACC-62 melanoma
LOX IMVI melanoma = test system: LOX IMVI melanoma
SK-MEL-28 melanoma = test system: SK-MEL-28 melanoma

Measured: growth

CCN=Cc1c(O)c(O)c(C(C)C)c2cc(C)c(-c3c(C)cc4c(C(C)C)c(O)c(O)c(C=NCC)c4c3O)c(O)c12
inactive: DU-145 prostate 53% | K-562 leukemia 16.4% | MALME-3M melanoma 75.1% | MDA-MB-231 breast 50.5% | RXF 393 renal 68.2% | SF-268 CNS 44.7% | SF-295 CNS 29.5% | SF-539 CNS 55.2% | UACC-257 melanoma 85.2% | M14 melanoma 61.6% | HCT-15 colon 23.2% | HT29 colon 25% | SNB-75 CNS 57.7% | SNB-19 CNS 27.3% | U251 CNS 25.8% | PC-3 prostate 29.4% | SK-MEL-5 melanoma 95.4% | UACC-62 melanoma 76.8% | LOX IMVI melanoma 39.1% | SK-MEL-28 melanoma 74.9%

CCN(CC)CCCC(C)Nc1ccnc2cc(Cl)c(SCc3ccccc3)cc12 (stereo not given)
active: K-562 leukemia -51.1% | MALME-3M melanoma -77.3% | MDA-MB-231 breast -78.5% | RXF 393 renal -91.1% | SF-268 CNS -66.3% | SF-295 CNS -81.7% | SF-539 CNS -89.5% | UACC-257 melanoma -79.2% | M14 melanoma -88.2% | HCT-15 colon -68.8% | HT29 colon -56.4% | SNB-75 CNS -86.2% | SNB-19 CNS -34.9% | U251 CNS -54.3% | PC-3 prostate -7.16% | SK-MEL-5 melanoma -94.9% | UACC-62 melanoma -90.8% | LOX IMVI melanoma -90.9% | SK-MEL-28 melanoma -82.5%
inactive: DU-145 prostate 25.4%

Cc1cccc(C[C@H](NC(=O)Nc2ccc(Cl)cc2F)C(=O)N[C@@H]2C(=O)N3C[C@H](O)C[C@H]3C(=O)N3CCN(C)C[C@H]3C(=O)N[C@@H](C)C(=O)N3C[C@H](C)C[C@H]3C(=O)O[C@H]2C)c1
inactive: DU-145 prostate 36.3% | K-562 leukemia 24.4% | MALME-3M melanoma 42.9% | MDA-MB-231 breast 22.4% | RXF 393 renal 81.7% | SF-268 CNS 30% | SF-295 CNS 19.7% | SF-539 CNS 53.8% | UACC-257 melanoma 22.6% | M14 melanoma 63.5% | HCT-15 colon 105% | HT29 colon 36% | SNB-75 CNS 18.8% | SNB-19 CNS 22.5% | U251 CNS 23.5% | PC-3 prostate 19.6% | SK-MEL-5 melanoma 40.7% | UACC-62 melanoma 28.3% | LOX IMVI melanoma 40.9% | SK-MEL-28 melanoma 42.4%

C=CCCC1(C)NC(=O)NC1=O (stereo not given)
inactive: DU-145 prostate 102% | K-562 leukemia 83.3% | MALME-3M melanoma 111% | MDA-MB-231 breast 101% | RXF 393 renal 121% | SF-268 CNS 98% | SF-295 CNS 95.7% | SF-539 CNS 104% | UACC-257 melanoma 104% | M14 melanoma 98.1% | HCT-15 colon 105% | HT29 colon 93.2% | SNB-75 CNS 89.3% | SNB-19 CNS 99.6% | U251 CNS 103% | PC-3 prostate 86.5% | SK-MEL-5 melanoma 104% | UACC-62 melanoma 99.2% | LOX IMVI melanoma 93.7% | SK-MEL-28 melanoma 106%

Cc1nc(Cl)c2c(n1)N(C)c1ccc(Cl)cc1C(C)C2 (stereo not given)
inactive: DU-145 prostate 105% | K-562 leukemia 77.3% | MALME-3M melanoma 95.6% | MDA-MB-231 breast 77.1% | RXF 393 renal 101% | SF-268 CNS 88.9% | SF-295 CNS 91.2% | SF-539 CNS 96.5% | UACC-257 melanoma 88% | M14 melanoma 86.9% | HCT-15 colon 90.5% | HT29 colon 83.8% | SNB-75 CNS 66.1% | SNB-19 CNS 90.5% | U251 CNS 90.1% | PC-3 prostate 73.5% | SK-MEL-5 melanoma 82.5% | UACC-62 melanoma 65% | LOX IMVI melanoma 92.3% | SK-MEL-28 melanoma 105%

O=C(N/N=C\c1cc(Cl)ccc1O)N/N=C/c1cc(Cl)ccc1O
inactive: DU-145 prostate 87.4% | K-562 leukemia 18.4% | MALME-3M melanoma 74.1% | MDA-MB-231 breast 48.3% | RXF 393 renal 85% | SF-268 CNS 57.9% | SF-295 CNS 25.5% | SF-539 CNS 39.3% | UACC-257 melanoma 65.5% | M14 melanoma 50.4% | HCT-15 colon 32.5% | HT29 colon 93.9% | SNB-75 CNS 39.8% | SNB-19 CNS 58.2% | U251 CNS 49.9% | PC-3 prostate 40% | SK-MEL-5 melanoma 52.1% | UACC-62 melanoma 54.7% | LOX IMVI melanoma 42.6% | SK-MEL-28 melanoma 80.4%

O=C(NCc1ccc(Cn2c(=O)sn(-c3ccccc3)c2=O)cc1)OCc1ccc2c(Br)cc(Br)c(O)c2n1
active: DU-145 prostate -89.6% | K-562 leukemia 5.05% | MALME-3M melanoma -76.7% | MDA-MB-231 breast -53.4% | RXF 393 renal -90.9% | SF-268 CNS -59.9% | SF-295 CNS 9.81% | SF-539 CNS -93.6% | UACC-257 melanoma -17.2% | M14 melanoma -62.6% | HCT-15 colon -10.2% | HT29 colon -66.6% | SNB-75 CNS -93.8% | U251 CNS -83.6% | PC-3 prostate -56.1% | SK-MEL-5 melanoma -97.4% | UACC-62 melanoma -76.1% | LOX IMVI melanoma -92.3% | SK-MEL-28 melanoma -69.9%
inactive: SNB-19 CNS 19.2%

COc1ccc(C(=O)CCC(=O)O)cc1
inactive: DU-145 prostate 99.7% | K-562 leukemia 49.1% | MALME-3M melanoma 87% | MDA-MB-231 breast 80.4% | RXF 393 renal 109% | SF-268 CNS 95.6% | SF-295 CNS 95% | SF-539 CNS 98.7% | UACC-257 melanoma 80.2% | M14 melanoma 95.3% | HCT-15 colon 77.6% | HT29 colon 49.8% | SNB-75 CNS 99.9% | SNB-19 CNS 104% | U251 CNS 83.1% | PC-3 prostate 92.5% | SK-MEL-5 melanoma 99.8% | UACC-62 melanoma 99.7% | LOX IMVI melanoma 90.2% | SK-MEL-28 melanoma 112%

CCC(C)[C@H](NC(=O)NC(=O)NC(=O)CI)C(=O)OC (stereo not given in full)
active: K-562 leukemia 6.27% | MALME-3M melanoma -44.9% | LOX IMVI melanoma -79.2%
inactive: DU-145 prostate 108% | MDA-MB-231 breast 46.8% | RXF 393 renal 85.3% | SF-268 CNS 94.3% | SF-295 CNS 89.4% | SF-539 CNS 91.5% | UACC-257 melanoma 85% | M14 melanoma 71.2% | HCT-15 colon 14.9% | HT29 colon 42.3% | SNB-75 CNS 92.1% | SNB-19 CNS 93.8% | U251 CNS 93.2% | PC-3 prostate 93.3% | SK-MEL-5 melanoma 91.5% | UACC-62 melanoma 88.9% | SK-MEL-28 melanoma 87.7%

COc1ccc(/C=C/C(=C/c2c(O)[nH]c3cc(Br)ccc23)N=O)cc1
inactive: DU-145 prostate 114% | K-562 leukemia 89.1% | MALME-3M melanoma 95.4% | MDA-MB-231 breast 101% | RXF 393 renal 130% | SF-268 CNS 107% | SF-295 CNS 107% | SF-539 CNS 99.4% | UACC-257 melanoma 114% | M14 melanoma 115% | HCT-15 colon 113% | HT29 colon 114% | SNB-75 CNS 113% | SNB-19 CNS 109% | U251 CNS 105% | PC-3 prostate 104% | SK-MEL-5 melanoma 103% | UACC-62 melanoma 102% | LOX IMVI melanoma 90.8% | SK-MEL-28 melanoma 120%

CCCCOC(=O)c1cccc([N+](=O)[O-])c1
inactive: DU-145 prostate 117% | K-562 leukemia 144% | MALME-3M melanoma 117% | MDA-MB-231 breast 121% | RXF 393 renal 111% | SF-268 CNS 110% | SF-295 CNS 101% | SF-539 CNS 105% | UACC-257 melanoma 93.6% | M14 melanoma 105% | HCT-15 colon 118% | HT29 colon 107% | SNB-75 CNS 94.9% | SNB-19 CNS 113% | U251 CNS 97.4% | PC-3 prostate 95% | SK-MEL-5 melanoma 110% | UACC-62 melanoma 108% | LOX IMVI melanoma 108% | SK-MEL-28 melanoma 119%

O=C(Nc1cccc2cccnc12)c1cc(C(=O)c2ccc(Cl)cc2)n2ccc(-c3ccncc3)cc12
inactive: DU-145 prostate 106% | K-562 leukemia 113% | MALME-3M melanoma 90.7% | MDA-MB-231 breast 110% | RXF 393 renal 104% | SF-268 CNS 97.8% | SF-295 CNS 98.9% | SF-539 CNS 99.7% | UACC-257 melanoma 97.7% | M14 melanoma 96.1% | HCT-15 colon 99.1% | HT29 colon 100% | SNB-75 CNS 86.6% | SNB-19 CNS 104% | U251 CNS 103% | PC-3 prostate 95.3% | SK-MEL-5 melanoma 97.2% | UACC-62 melanoma 104% | LOX IMVI melanoma 101% | SK-MEL-28 melanoma 98.2%

CC(=O)n1cc(C=O)c2ccccc21
inactive: DU-145 prostate 104% | K-562 leukemia 87.3% | MALME-3M melanoma 102% | MDA-MB-231 breast 113% | RXF 393 renal 113% | SF-268 CNS 102% | SF-295 CNS 101% | SF-539 CNS 104% | UACC-257 melanoma 94.7% | M14 melanoma 102% | HCT-15 colon 106% | HT29 colon 97.7% | SNB-75 CNS 81.7% | SNB-19 CNS 100% | U251 CNS 86.3% | PC-3 prostate 93.5% | SK-MEL-5 melanoma 97.2% | UACC-62 melanoma 94.2% | LOX IMVI melanoma 93.8% | SK-MEL-28 melanoma 105%

COCCCNc1nc(NC(=O)c2cc(Br)cc(C(F)(F)F)c2)cc(-c2cccnc2)n1
inactive: DU-145 prostate 100% | K-562 leukemia 73.3% | MALME-3M melanoma 99.7% | MDA-MB-231 breast 75.8% | RXF 393 renal 103% | SF-268 CNS 90.5% | SF-295 CNS 89.2% | SF-539 CNS 94% | UACC-257 melanoma 91% | M14 melanoma 96.5% | HCT-15 colon 85.9% | HT29 colon 83.7% | SNB-75 CNS 115% | SNB-19 CNS 95.9% | U251 CNS 85.9% | PC-3 prostate 70.6% | SK-MEL-5 melanoma 70.6% | UACC-62 melanoma 90.5% | LOX IMVI melanoma 104% | SK-MEL-28 melanoma 98.6%

NC(=O)c1cccc(-c2ccc(S(=O)(=O)Nc3ccc4c(c3)N(C(=O)C3CC3)CCC4)cc2)c1
inactive: DU-145 prostate 76.3% | K-562 leukemia 25.6% | MALME-3M melanoma 39.1% | MDA-MB-231 breast 46.2% | RXF 393 renal 47.7% | SF-268 CNS 48.8% | SF-295 CNS 18% | SF-539 CNS 26.3% | UACC-257 melanoma 46.2% | M14 melanoma 95.5% | HCT-15 colon 91.9% | HT29 colon 13.6% | SNB-75 CNS 11.9% | SNB-19 CNS 48.3% | U251 CNS 31.3% | PC-3 prostate 40% | SK-MEL-5 melanoma 11.4% | UACC-62 melanoma 26.7% | LOX IMVI melanoma 41.6% | SK-MEL-28 melanoma 51.7%
